Measurements reported in the supplement of paper PMC10849652.
Targets with a hit are over-represented here; the source holds about 7,900 in all. About 0.6% of all pairs of compound and target were hits.

How the values were obtained:
Experiment in all cases: log2 fold change, soluble protein after heating vs DMSO (PISA); higher = thermal stabilisation; K562 cells, 10 uM, 30 min; active = over 0.2 and 3.5 SD of the protein, either way, in both replicates (recomputed)
[1] = compound: CC1=C(C=C(C=C1)NC(=O)C2=CC(=CC=C2)C(C)(C)C#N)NC3=CC4=C(C=C3)N=CN(C4=O)C
Method in brief: (§1)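 Soluble protein was quantified by TMTpro 16plex LC-MS/MS after channel sums were equalised. It was obtained as the supernatant after 21,000xg for 90 min from pooled aliquots of K562 cells (2×10^6 cells/mL, 10 μM compound, 30 min) heated for 3 min across 48°C-58°C and extracted in PBS with 0.5% NP-40 at 4°C. Thermal stability values are relative to control samples and come from duplicates. They are given as log2 fold changes.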

[2] = compound: CC1=C(C=C(C=C1)NC(=O)C2=CC(=CC=C2)N(C)C)NC(=O)C3=CC=C(C=C3)O
Method in brief: as §1

[3] = compound: CC1=CC=C(C=C1)SC2=C3C=C(SC3=CN=C2)C(=O)N
Method in brief: as §1

[4] = compound: CC1=NC(=CC=C1)C2=C(N=C(N2)C(C)(C)C)C3=CC4=NC=CN=C4C=C3
Method in brief: as §1

Nexturastat A = compound: CCCCN(Cc1ccc(C(=O)NO)cc1)C(=O)Nc1ccccc1 [Nexturastat A]
Method in brief: as §1

vemurafenib = compound: CCCS(=O)(=O)Nc1ccc(F)c(C(=O)c2c[nH]c3ncc(-c4ccc(Cl)cc4)cc23)c1F [vemurafenib]
Method in brief: as §1

[5] = compound: CCCS(=O)(=O)Nc1ccc(F)c(C(=O)c2c[nH]c3ncc(Cl)cc23)c1F
Method in brief: as §1

[6] = compound: CCCc1cc(C)[nH]c(=O)c1CNC(=O)c1cc(-c2ccnc(N3CCN(C)CC3)c2)cc2c1cnn2C(C)C
Method in brief: as §1

givinostat = compound: CCN(CC)Cc1ccc2cc(COC(=O)Nc3ccc(C(=O)NO)cc3)ccc2c1 [givinostat]
Method in brief: as §1

barasertib = compound: CCN(CCCOc1ccc2c(Nc3cc(CC(=O)Nc4cccc(F)c4)[nH]n3)ncnc2c1)CCOP(=O)(O)O [barasertib]
Method in brief: as §1

Measured: log2 fold change

STARD3 (UniProt Q14849)
inactive: [1] 0.103 | [2] 0.075 | [3] -0.027 | [4] 0.036 | Nexturastat A -0.048 | vemurafenib 0.052 | [5] -0.059 | [6] 0 | givinostat 0.011 | barasertib 0.016

SQSTM1 (UniProt Q13501)
inactive: [1] 0.04 | [2] -0.065 | [3] -0.054 | [4] -0.012 | Nexturastat A 0.102 | vemurafenib 0.064 | [5] 0.047 | [6] 0.103 | givinostat -0.027 | barasertib 0.032

SNRNP27 (UniProt Q8WVK2)
inactive: [1] -0.015 | [2] -0.006 | [3] -0.008 | [4] 0.007 | Nexturastat A -0.02 | vemurafenib -0.031 | [5] -0.021 | [6] -0.361 | givinostat -0.032 | barasertib -0.039

SUPT16H (UniProt Q9Y5B9)
UniProt Q9Y5B9, sequence (Q9Y5B9 whole entry, looked up): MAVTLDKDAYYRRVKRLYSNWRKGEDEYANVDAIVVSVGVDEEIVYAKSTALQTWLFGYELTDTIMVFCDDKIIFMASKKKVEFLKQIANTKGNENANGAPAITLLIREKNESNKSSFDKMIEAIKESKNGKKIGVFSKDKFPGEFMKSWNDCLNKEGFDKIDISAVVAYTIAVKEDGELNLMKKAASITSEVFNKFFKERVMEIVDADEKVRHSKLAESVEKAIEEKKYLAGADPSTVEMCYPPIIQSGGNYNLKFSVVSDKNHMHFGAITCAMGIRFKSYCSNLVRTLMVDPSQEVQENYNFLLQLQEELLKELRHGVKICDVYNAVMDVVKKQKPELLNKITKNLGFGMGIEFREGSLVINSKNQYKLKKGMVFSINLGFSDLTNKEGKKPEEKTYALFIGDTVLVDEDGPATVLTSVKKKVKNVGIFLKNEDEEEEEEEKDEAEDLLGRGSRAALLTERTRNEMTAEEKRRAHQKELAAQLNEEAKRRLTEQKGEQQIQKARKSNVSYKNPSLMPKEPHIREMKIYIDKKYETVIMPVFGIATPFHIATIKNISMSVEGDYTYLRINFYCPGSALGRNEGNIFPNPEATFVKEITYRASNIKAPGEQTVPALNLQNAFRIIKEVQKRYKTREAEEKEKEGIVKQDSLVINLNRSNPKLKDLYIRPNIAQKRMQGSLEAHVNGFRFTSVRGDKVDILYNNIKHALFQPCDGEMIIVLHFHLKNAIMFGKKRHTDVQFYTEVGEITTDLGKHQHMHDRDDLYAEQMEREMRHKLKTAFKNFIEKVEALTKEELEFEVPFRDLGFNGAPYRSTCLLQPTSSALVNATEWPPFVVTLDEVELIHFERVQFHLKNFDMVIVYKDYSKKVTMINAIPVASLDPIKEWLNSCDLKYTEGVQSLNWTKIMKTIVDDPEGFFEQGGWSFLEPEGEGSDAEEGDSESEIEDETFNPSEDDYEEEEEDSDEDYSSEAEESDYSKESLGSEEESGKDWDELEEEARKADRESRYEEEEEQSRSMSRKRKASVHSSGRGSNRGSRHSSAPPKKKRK
inactive: [1] 0.082 | [2] -0.081 | [3] 0.01 | [4] 0.102 | Nexturastat A -0.019 | vemurafenib 0.186 | [5] 0.093 | [6] 0.061 | givinostat 0.223 | barasertib 0.187

STAT5B (UniProt P51692)
inactive: [1] -0.165 | [2] -0.102 | [3] 0.222 | [4] 0.111 | Nexturastat A 0.014 | vemurafenib 0.046 | [5] 0.08 | [6] 0.101 | givinostat 0.145 | barasertib 0.113

TFRC (UniProt P02786)
inactive: [1] -0.008 | [2] 0.023 | [3] 0.02 | [4] 0.026 | Nexturastat A -0.067 | vemurafenib -0.002 | [5] -0.007 | [6] -0.026 | givinostat 0.004 | barasertib -0.015

TJP2 isoform 7 (UniProt Q9UDY2)
inactive: [1] -0.017 | [2] -0.006 | [3] 0.007 | [4] -0.014 | Nexturastat A 0.048 | vemurafenib 0.09 | [5] 0.101 | [6] -0.194 | givinostat 0.071 | barasertib 0.102

TANK (UniProt Q92844)
UniProt Q92844, sequence (Q92844 whole entry, looked up): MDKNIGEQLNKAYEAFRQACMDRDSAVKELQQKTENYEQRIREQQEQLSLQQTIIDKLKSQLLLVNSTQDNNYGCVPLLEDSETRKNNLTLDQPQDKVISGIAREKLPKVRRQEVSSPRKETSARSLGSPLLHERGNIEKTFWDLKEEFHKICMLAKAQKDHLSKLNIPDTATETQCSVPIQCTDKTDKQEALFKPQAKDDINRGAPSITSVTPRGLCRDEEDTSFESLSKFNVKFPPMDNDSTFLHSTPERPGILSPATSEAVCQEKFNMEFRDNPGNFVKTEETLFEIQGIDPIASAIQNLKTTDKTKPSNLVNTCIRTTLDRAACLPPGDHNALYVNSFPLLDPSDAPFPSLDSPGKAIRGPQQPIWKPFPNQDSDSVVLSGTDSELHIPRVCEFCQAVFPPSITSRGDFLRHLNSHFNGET
inactive: [1] -0.076 | [2] 0.059 | [3] 0.007 | [4] 0.028 | Nexturastat A -0.047 | vemurafenib -0.031 | [5] -0.018 | [6] 0.065 | givinostat 0.013 | barasertib 0.089

TMBIM6 isoform 2 (UniProt P55061)
UniProt P55061, sequence (P55061 whole entry, looked up): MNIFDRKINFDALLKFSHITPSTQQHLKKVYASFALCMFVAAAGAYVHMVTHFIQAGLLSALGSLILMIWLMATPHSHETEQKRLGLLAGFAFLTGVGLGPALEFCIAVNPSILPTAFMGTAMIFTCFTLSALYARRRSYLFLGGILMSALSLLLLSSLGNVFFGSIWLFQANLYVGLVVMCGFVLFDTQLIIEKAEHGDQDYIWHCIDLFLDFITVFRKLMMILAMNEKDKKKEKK
inactive: [1] -0.05 | [2] 0.045 | [3] 0.04 | [4] -0.016 | Nexturastat A -0.005 | vemurafenib -0.121 | [5] 0.048 | [6] 0.619 | givinostat 0.072 | barasertib 0.019

SNX12 isoform 1 (UniProt Q9UMY4)
UniProt Q9UMY4, sequence (Q9UMY4 whole entry, looked up): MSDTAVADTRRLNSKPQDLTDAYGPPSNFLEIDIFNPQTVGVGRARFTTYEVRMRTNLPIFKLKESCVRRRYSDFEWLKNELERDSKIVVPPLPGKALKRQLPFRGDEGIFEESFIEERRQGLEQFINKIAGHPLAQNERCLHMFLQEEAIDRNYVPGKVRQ
inactive: [1] -0.021 | [2] -0.006 | [3] 0.032 | [4] 0.024 | Nexturastat A -0.082 | vemurafenib 0.054 | [5] 0.059 | [6] 0.008 | givinostat 0.004 | barasertib 0.062

SRSF10 (UniProt O75494)
UniProt O75494, sequence (O75494 whole entry, looked up): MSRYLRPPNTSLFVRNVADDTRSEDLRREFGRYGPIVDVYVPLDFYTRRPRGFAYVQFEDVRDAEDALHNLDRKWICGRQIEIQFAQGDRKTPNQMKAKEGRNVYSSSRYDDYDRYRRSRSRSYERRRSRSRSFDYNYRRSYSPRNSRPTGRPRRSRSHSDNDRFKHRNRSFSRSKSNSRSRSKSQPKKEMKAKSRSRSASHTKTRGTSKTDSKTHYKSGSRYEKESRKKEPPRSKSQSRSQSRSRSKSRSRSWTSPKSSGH
inactive: [1] -0.046 | [2] 0.029 | [3] -0.076 | [4] -0.134 | Nexturastat A 0.227 | vemurafenib -0.027 | [5] -0.027 | [6] 0.083 | givinostat 0.017 | barasertib -0.045

SPART (UniProt Q8N0X7)
inactive: [1] 0.007 | [2] -0.027 | [3] 0.055 | [4] -0.014 | Nexturastat A 0.005 | vemurafenib -0.046 | [5] 0.088 | [6] -0.025 | givinostat 0.001 | barasertib 0.037

STIM1 (UniProt Q13586)
UniProt Q13586, sequence (Q13586 whole entry, looked up): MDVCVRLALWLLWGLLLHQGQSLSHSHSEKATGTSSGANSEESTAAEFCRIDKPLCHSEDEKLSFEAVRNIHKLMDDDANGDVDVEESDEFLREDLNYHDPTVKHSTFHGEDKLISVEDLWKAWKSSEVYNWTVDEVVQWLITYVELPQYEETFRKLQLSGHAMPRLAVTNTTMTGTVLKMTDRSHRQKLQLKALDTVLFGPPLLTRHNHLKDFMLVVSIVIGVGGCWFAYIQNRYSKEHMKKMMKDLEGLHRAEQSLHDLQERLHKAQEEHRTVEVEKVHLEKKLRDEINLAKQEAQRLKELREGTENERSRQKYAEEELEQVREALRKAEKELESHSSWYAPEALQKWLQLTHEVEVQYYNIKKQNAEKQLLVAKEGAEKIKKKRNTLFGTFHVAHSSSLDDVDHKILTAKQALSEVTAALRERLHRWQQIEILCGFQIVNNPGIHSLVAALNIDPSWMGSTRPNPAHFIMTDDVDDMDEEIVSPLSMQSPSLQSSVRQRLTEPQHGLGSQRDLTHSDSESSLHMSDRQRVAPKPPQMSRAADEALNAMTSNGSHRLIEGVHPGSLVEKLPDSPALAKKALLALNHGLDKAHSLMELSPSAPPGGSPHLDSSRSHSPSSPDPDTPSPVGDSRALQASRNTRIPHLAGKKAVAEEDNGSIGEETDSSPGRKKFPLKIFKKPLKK
inactive: [1] 0.014 | [2] 0.003 | [3] 0.028 | [4] 0.045 | Nexturastat A -0.066 | vemurafenib -0.006 | [5] 0.034 | [6] -0.015 | givinostat 0.009 | barasertib 0.008

SUN1 isoform 9 (UniProt O94901)
UniProt O94901, sequence (O94901 whole entry, looked up): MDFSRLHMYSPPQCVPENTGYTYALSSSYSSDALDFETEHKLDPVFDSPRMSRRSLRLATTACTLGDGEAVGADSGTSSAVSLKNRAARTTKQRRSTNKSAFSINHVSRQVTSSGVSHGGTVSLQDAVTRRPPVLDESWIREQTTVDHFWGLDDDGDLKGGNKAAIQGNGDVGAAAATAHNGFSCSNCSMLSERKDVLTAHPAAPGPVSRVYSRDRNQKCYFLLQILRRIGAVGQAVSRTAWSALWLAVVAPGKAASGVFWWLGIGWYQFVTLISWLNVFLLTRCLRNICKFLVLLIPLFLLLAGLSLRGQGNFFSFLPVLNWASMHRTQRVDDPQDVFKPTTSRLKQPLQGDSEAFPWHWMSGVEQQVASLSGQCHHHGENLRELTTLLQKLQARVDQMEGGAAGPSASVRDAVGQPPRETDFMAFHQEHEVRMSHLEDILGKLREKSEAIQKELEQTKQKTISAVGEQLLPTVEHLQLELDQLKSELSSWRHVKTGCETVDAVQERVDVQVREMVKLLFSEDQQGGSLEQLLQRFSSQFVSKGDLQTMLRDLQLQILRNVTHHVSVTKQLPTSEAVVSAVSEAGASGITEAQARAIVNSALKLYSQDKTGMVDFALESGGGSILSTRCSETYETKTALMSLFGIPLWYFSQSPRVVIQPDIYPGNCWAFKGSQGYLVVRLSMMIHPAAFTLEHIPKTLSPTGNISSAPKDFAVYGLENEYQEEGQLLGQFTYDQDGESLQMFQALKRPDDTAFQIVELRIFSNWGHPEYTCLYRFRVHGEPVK
inactive: [1] -0.164 | [2] 0.047 | [3] 0.029 | [4] 0.04 | Nexturastat A 0.11 | vemurafenib -0.21 | [5] -0.005 | [6] 0.037 | givinostat 0.078

SYF2 (UniProt O95926)
inactive: [1] 0.03 | [2] 0.049 | [3] -0.063 | [4] -0.133 | Nexturastat A -0.015 | vemurafenib -0.071 | [5] -0.134 | [6] -0.008 | givinostat 0.031 | barasertib -0.083

TBC1D24 (UniProt Q9ULP9)
inactive: [1] -0.018 | [2] -0.012 | [3] 0.005 | [4] 0.006 | Nexturastat A -0.024 | vemurafenib 0.019 | [5] 0.046 | [6] -0.033 | givinostat 0.005 | barasertib -0.019

SNX1 (UniProt Q13596)
inactive: [1] -0.014 | [2] -0.001 | [3] -0.001 | [4] 0.042 | Nexturastat A -0.025 | vemurafenib 0.002 | [5] 0.083 | [6] -0.014 | givinostat 0.054 | barasertib 0.037

SRRM2 (UniProt Q9UQ35)
inactive: [1] -0.022 | [2] 0.01 | [3] -0.067 | [4] 0.147 | Nexturastat A 0.156 | vemurafenib 0.068 | [5] 0.007 | [6] 0.01 | givinostat 0.082 | barasertib -0.041

SRSF9 (UniProt Q13242)
UniProt Q13242, sequence (Q13242 whole entry, looked up): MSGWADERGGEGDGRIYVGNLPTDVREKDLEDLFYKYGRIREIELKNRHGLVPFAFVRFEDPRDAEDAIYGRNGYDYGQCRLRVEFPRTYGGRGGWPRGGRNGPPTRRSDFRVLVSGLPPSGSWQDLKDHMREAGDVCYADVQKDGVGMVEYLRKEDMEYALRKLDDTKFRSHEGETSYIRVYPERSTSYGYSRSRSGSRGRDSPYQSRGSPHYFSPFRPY
inactive: [1] -0.044 | [2] 0.015 | [3] -0.083 | [4] -0.082 | Nexturastat A 0.37 | vemurafenib -0.116 | [5] 0.076 | [6] 0.075 | givinostat 0.151 | barasertib -0.082

SMC5 (UniProt Q8IY18)
inactive: [1] -0.038 | [2] -0.067 | [3] -0.017 | [4] -0.032 | Nexturastat A -0.014 | vemurafenib 0.043 | [5] -0.033 | [6] -0.02 | givinostat -0.033 | barasertib -0.048

SLC25A42 (UniProt Q86VD7)
inactive: [1] -0.007 | [2] 0.041 | [3] 0.038 | [4] -0.049 | Nexturastat A -0.021 | vemurafenib -0.015 | [5] 0.089 | [6] -0.054 | givinostat -0.006 | barasertib 0.001

TK1 (UniProt P04183)
UniProt P04183, sequence (P04183 whole entry, looked up): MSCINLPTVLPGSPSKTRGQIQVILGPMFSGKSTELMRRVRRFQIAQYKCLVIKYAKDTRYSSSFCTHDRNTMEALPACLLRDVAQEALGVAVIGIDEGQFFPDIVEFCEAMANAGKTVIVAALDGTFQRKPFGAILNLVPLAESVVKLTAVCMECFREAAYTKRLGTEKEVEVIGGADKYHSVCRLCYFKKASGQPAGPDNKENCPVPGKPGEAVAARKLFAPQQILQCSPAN
inactive: [1] -0.035 | [2] 0.001 | [3] 0.01 | [4] -0.004 | Nexturastat A 0.014 | vemurafenib 0.003 | [5] -0.012 | [6] -0.095 | givinostat 0.011 | barasertib 0.011

SULT1A1 (UniProt P50225)
inactive: [1] 0.015 | [2] 0.162 | [3] -0.022 | [4] 0.025 | Nexturastat A -0.023 | vemurafenib 0.135 | [5] 0.037 | [6] 0.092 | givinostat 0.044 | barasertib 0.068

SLC38A2 (UniProt Q96QD8)
inactive: [1] 0.118 | [2] 0.026 | [3] 0.067 | [4] 0.062 | Nexturastat A -0.133 | vemurafenib 0.032 | [5] 0.096 | [6] -0.107 | givinostat -0.014 | barasertib -0.039

TGFBI (UniProt Q15582)
inactive: [1] -0.167 | [2] 0.101 | [3] 0.062 | [4] 0.091 | Nexturastat A -0.082 | vemurafenib 0.157 | [5] -0.044 | [6] -0.255 | givinostat -0.08 | barasertib 0.068

TAX1BP1 (UniProt Q86VP1)
UniProt Q86VP1, sequence (Q86VP1 whole entry, looked up): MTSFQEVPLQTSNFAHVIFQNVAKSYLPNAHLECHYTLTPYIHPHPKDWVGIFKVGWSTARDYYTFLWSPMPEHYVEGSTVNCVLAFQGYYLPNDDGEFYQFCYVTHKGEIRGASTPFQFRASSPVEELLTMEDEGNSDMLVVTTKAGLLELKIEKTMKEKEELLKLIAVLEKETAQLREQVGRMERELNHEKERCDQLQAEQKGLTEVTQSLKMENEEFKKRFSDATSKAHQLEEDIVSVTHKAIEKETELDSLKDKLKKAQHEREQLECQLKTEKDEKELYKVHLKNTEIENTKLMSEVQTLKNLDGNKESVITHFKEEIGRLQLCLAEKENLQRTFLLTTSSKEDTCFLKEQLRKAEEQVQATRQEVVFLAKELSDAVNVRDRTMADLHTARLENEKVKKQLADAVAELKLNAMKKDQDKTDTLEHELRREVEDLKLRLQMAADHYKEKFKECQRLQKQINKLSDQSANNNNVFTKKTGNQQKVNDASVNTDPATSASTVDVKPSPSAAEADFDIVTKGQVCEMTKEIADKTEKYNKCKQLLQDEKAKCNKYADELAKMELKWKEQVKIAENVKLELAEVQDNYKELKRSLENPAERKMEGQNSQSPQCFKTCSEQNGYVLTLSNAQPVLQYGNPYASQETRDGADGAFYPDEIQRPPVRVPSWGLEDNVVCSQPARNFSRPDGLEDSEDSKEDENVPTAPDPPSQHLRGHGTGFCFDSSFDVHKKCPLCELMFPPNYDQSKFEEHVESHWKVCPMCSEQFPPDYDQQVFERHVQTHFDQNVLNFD
inactive: [1] 0.031 | [2] -0.005 | [3] -0.014 | [4] -0.026 | Nexturastat A -0.014 | vemurafenib -0.003 | [5] 0.011 | [6] -0.055 | givinostat -0.033 | barasertib -0.061

STK4 (UniProt Q13043)
inactive: [1] -0.065 | [2] 0.018 | [3] -0.022 | [4] 0.007 | Nexturastat A 0.004 | vemurafenib -0.024 | [5] -0.014 | [6] 0.005 | givinostat -0.006 | barasertib 0.032
